Test systems include HCT-15 colon; HT29 colon; SNB-75 CNS; SNB-19 CNS; U251 CNS; PC-3 prostate; SK-MEL-5 melanoma; UACC-62 melanoma; LOX IMVI melanoma; SK-MEL-28 melanoma.
Holding throughout (experiment): NCI-60 one-dose screen, 48 h (100 = growth as untreated, 0 = no growth, -100 = all killed)
Common to all, as to conditions: 10 µM unless noted

Compounds without any hit were thinned out: in the full panel of roughly 83,000, 20% have a hit.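 Interpretation: 100, growth as untreated; towards 0, rising growth inhibition; 0, no net growth; 0 to -100, cell death. Compounds scoring below 10 were considered active.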 A number with no mark means an inactive call. Active and inactive are the calls of the source.

As to `C#CCN(C)CCCOc1ccc(N(CC)C(=O)c2cc(C(C)C)c(O)cc2O)cc1Cl`, the growth was -52.8% (active) in the assay on HCT-15 colon; 7.04% (active) in the assay on HT29 colon; -1.15% (active) with SNB-75 CNS; 11.2% with SNB-19 CNS; 1.31% (active) in the assay with U251 CNS; 12.6% in the assay with PC-3 prostate. The growth with SK-MEL-5 melanoma is -95.9% (active); in the assay on UACC-62 melanoma, -66% (active); in the assay with LOX IMVI melanoma, -95.4% (active); in the assay with SK-MEL-28 melanoma it was 5.69% (active).
On to `NCCCCn1c(SCCc2c[nH]c3ccccc23)nnc1-c1ccc2ccccc2n1`, for which the growth in the assay with HCT-15 colon is -1.2% (active); in the assay on HT29 colon, -45.3% (active); with SNB-75 CNS it was 0.128% (active); in the assay with SNB-19 CNS, 18.6%; in the assay on U251 CNS it was -84.8% (active); with PC-3 prostate, 2.82% (active). Besides, the growth was -99.4% (active) in the assay with SK-MEL-5 melanoma, -88.5% (active) with UACC-62 melanoma, -95.6% (active) in the assay with LOX IMVI melanoma and -97.4% (active) in the assay with SK-MEL-28 melanoma.
For `Clc1ccc(Nc2nnc(-c3c[nH]c4ccccc34)o2)cc1`, the growth in the assay on HCT-15 colon is 40.4%; in the assay on HT29 colon, 88.6%; with SNB-75 CNS, 59.5%; in the assay on SNB-19 CNS, 85.5%; with U251 CNS it was 76.4%; with PC-3 prostate, 60.7%. Also, the growth in the assay on SK-MEL-5 melanoma is 87.6%; in the assay with UACC-62 melanoma it was 65.4%; in the assay on LOX IMVI melanoma, 58.1%; with SK-MEL-28 melanoma, 91.1%.
For the compound `Cc1ccc(C(=O)Nc2cc(-n3ccnc3C)cc(C(F)(F)F)c2)cc1C#Cc1cnc2cccnn12`, the growth was 5.01% (active) with HCT-15 colon; -16.8% (active) in the assay with HT29 colon; -28.1% (active) with SNB-75 CNS; 30.3% with SNB-19 CNS; 22.1% in the assay on U251 CNS; 8.32% (active) in the assay with PC-3 prostate. Besides, the growth with SK-MEL-5 melanoma is -67.6% (active); in the assay on UACC-62 melanoma, -40% (active); in the assay on LOX IMVI melanoma, -80.2% (active); with SK-MEL-28 melanoma, -32.4% (active).
In the case of `CC1=C(C(=O)Nc2ccccc2)C(c2cccc3ccccc23)n2c(nc3ccccc32)N1` (stereo not given), the growth with HCT-15 colon is 64.6%; with HT29 colon, 40.5%; with SNB-75 CNS, -63% (active); in the assay with SNB-19 CNS, 20.2%; with U251 CNS, 25%; in the assay on PC-3 prostate it was 31.3%. Further, the growth in the assay on SK-MEL-5 melanoma is 82.6%; in the assay with UACC-62 melanoma, 66.8%; in the assay with LOX IMVI melanoma, 53.5%; in the assay on SK-MEL-28 melanoma, 70%.
As for `O=C(/C=C1\C(=O)N(Cc2ccccc2)c2ccccc21)c1cc2ccccc2oc1=O`, the growth in the assay on HCT-15 colon is 31.8%; in the assay on HT29 colon, 113%; in the assay with SNB-75 CNS it was 88%; with SNB-19 CNS, 102%; in the assay with U251 CNS, 98.4%; in the assay with PC-3 prostate it was 90.7%. The growth is 90.2% with SK-MEL-5 melanoma, 79.5% in the assay with UACC-62 melanoma, 85.2% in the assay with LOX IMVI melanoma and 92.1% with SK-MEL-28 melanoma.
Consider `O=C(Cc1c(-c2ccccc2[N+](=O)[O-])n(-c2ncnc3c2c(-c2ccccc2)c(-c2ccccc2)n3Cc2ccccc2)[nH]c1=O)c1ccc(Cl)c(Cl)c1`, for which the growth is 46.9% in the assay with HCT-15 colon; 18.4% with HT29 colon; 14% in the assay on SNB-75 CNS; 16.8% with SNB-19 CNS; 28.1% with U251 CNS; 8.7% (active) with PC-3 prostate. The growth in the assay on SK-MEL-5 melanoma is -45.3% (active); in the assay with UACC-62 melanoma, -9.59% (active); in the assay on LOX IMVI melanoma, 14.9%; in the assay on SK-MEL-28 melanoma, 27.8%.
In the case of `Cn1cc(-c2cc(N)n3nc(-c4c[nH]c5ccc(F)cc45)cc3n2)c2cccnc21`, the growth with HCT-15 colon is -52.3% (active); in the assay on HT29 colon, -70.1% (active); in the assay with SNB-75 CNS, -48.5% (active); with SNB-19 CNS, -24.8% (active); with U251 CNS, -84.7% (active); with PC-3 prostate, -45.3% (active). Besides, the growth was -98.4% (active) in the assay with SK-MEL-5 melanoma, -93.6% (active) in the assay on UACC-62 melanoma, -97.9% (active) in the assay with LOX IMVI melanoma and -92.6% (active) in the assay on SK-MEL-28 melanoma.
For `O=C1Nc2cc(-c3ccc(NS(=O)(=O)c4ccc([N+](=O)[O-])cc4)cc3)ccc2/C1=C/c1ccc[nH]1`, the growth in the assay with HCT-15 colon is 11%; in the assay with HT29 colon, -17.3% (active); in the assay with SNB-75 CNS, 34.1%; with SNB-19 CNS, 31.1%; in the assay with U251 CNS it was -62.4% (active); in the assay on PC-3 prostate it was 25.7%. The growth in the assay on SK-MEL-5 melanoma is 24.2%; in the assay on UACC-62 melanoma, 0.956% (active); in the assay with LOX IMVI melanoma, -20.6% (active); with SK-MEL-28 melanoma, 9.97% (active).
For the compound `O=C1Nc2cc(-c3ccc(NS(=O)(=O)c4ccc(F)c(Cl)c4)cc3)ccc2/C1=C/c1ccc[nH]1`, the growth in the assay on HCT-15 colon is 14%; in the assay with HT29 colon it was -18.4% (active); in the assay with SNB-75 CNS, 62.7%; with SNB-19 CNS, 46.6%; with U251 CNS it was 2.34% (active); in the assay with PC-3 prostate, 30.2%. Also, the growth with SK-MEL-5 melanoma was 58.8%; in the assay on UACC-62 melanoma it was 32.9%; in the assay on LOX IMVI melanoma, 0.97% (active); in the assay with SK-MEL-28 melanoma, 41.4%.
On to `C/C(=N/O)c1ccc(NC(=O)CSc2nnc(-c3ccc4nc(-c5ccc(Cl)cc5)[nH]c4c3)o2)cc1`, for which the growth in the assay with HCT-15 colon is 99.1%; with HT29 colon it was 93.2%; in the assay with SNB-75 CNS it was 55.8%; in the assay on SNB-19 CNS it was 20.8%; in the assay with U251 CNS, -58.8% (active); in the assay with PC-3 prostate, 41%. Also, the growth in the assay with SK-MEL-5 melanoma was 11%; with UACC-62 melanoma, 10.5%; with LOX IMVI melanoma, -64.4% (active); in the assay with SK-MEL-28 melanoma it was -61.5% (active).
In the case of `O=C1Nc2ccc(F)cc2/C1=C/C(=O)c1cc2ccccc2oc1=O`, the growth in the assay on HCT-15 colon was 62.7%; with HT29 colon it was 115%; in the assay on SNB-75 CNS, 91.1%; with SNB-19 CNS it was 100%; with U251 CNS, 104%; in the assay on PC-3 prostate it was 93.7%. The growth in the assay with SK-MEL-5 melanoma was 102%; in the assay on UACC-62 melanoma, 82.2%; with LOX IMVI melanoma, 80.4%; in the assay on SK-MEL-28 melanoma it was 117%.
For `O=C(NC(=S)N1CCN(c2ncnc3c2cnn3-c2ccccc2)CC1)c1ccc(F)cc1`, the growth with HCT-15 colon was 49.9%; in the assay with HT29 colon it was 78%; in the assay with SNB-75 CNS it was 53.7%; with SNB-19 CNS it was 84.9%; in the assay on U251 CNS, 85.9%; in the assay with PC-3 prostate, 71.9%. Also, the growth in the assay on SK-MEL-5 melanoma is 56%; with UACC-62 melanoma it was 74.2%; in the assay with LOX IMVI melanoma, 63.4%; with SK-MEL-28 melanoma it was 85.6%.

The record behind these values is PubChem BioAssay (NCI).
